Laboratory results as given in PubChem BioAssay (NCATS).
Records with an inconclusive call do not appear. Calls of active or inactive are those of the source. Calls follow the shape of the dose curve; as a rule, active = well fitted inhibition curve with a large enough effect; inconclusive = small, poorly fitted or top-dose-only effect; inactive = flat fitted curve, though single readings scatter.

Experiment: qHTS for Inhibitors of Plasmodium falciparum (HB3) proliferation (AID 504318); also: nearly all actives have a fitted effect of over 60% in size
Details: P. falciparum HB3 in erythrocytes, SYBR Green DNA, 72 h; series mostly up to 7.21 µM
Excerpt: Plasmodium falciparum is a virulent malarial parasite that kills 1-2 million people worldwide each year. Malaria not only inflicts tremendous suffering and morbidity on the human population, but has dramatically influenced the course of civilization with profound sociological and economic implications (Shah, S. 2010). Transmitted by mosquitoes, the sporozoite form of the parasite enters the blood stream to infect hepatocytes, where they become merozoites that infect red blood cells (erythrocytes). Within erythrocytes, merozoites begin a […] cycle of growth and division, after which the parasite is released to infect new red blood cells. Gametocytes, which form within erythrocytes as well, circulate in the bloodstream and are ingested by the mosquito, thereby completing the life cycle (see CDC website). To profile malarial lines for differential chemical responses and to identify inhibitors of malarial growth, an assay that measures P. falciparum growth and replication within erythrocytes was employed. This assay uses a DNA binding fluorescent dye (SYBR Green) to detect parasite DNA following cell lysis. Because mature erythrocytes lack DNA, only Plasmodium-derived DNA is detected. The P. falciparum line cp250, derived from a malarial isolate from Cambodia, (Mu, J., et al. 2010) was added to the panel of lines, Dd2, HB3, 7G8 and GB4 in this study. Laboratory of Assay Development and Screening Technology [ADST] and NIH Chemical Genomics Center [NCGC] Boston University, Chemistry Department, Center for Chemical Methodology and Library Development [CMLD-BU] NIH National Institute of Allergy and Infectious Diseases [NIAID]
ADST Assay Protocol Summary: The 1536-well SYBR Green viability assay was based on the method of Bennett et al (2004) and described previously in 1536-well format (Yuan J., et al. 2009). For screening 3 ul culture medium was dispensed into 1536 well black clear bottom plates (Aurora Biotechnologies) using a Multidrop Combi (Thermo Fisher Scientific Inc.), 23 nL compounds in DMSO were added by a pin transfer (Cleveland, P.H. and Koutz, P.J, 2005) using a pin tool-based delivery system (Kalypsys), and 5 ul of erythrocytes infected with P. falciparum one of five lines (cp250, Dd2, HB3, 7G8 or GB4, 0.3% parasitemia, 2.5% hematocrit final concentration) were added. The plates were incubated at 37C in a humidified incubator in 5% CO2 for 72 h, and 2 ul lysis buffer (20 mM Tris HCl, 10 mM EDTA, 0.16% saponin, 1.6% triton X, 10X SYBR Green I (supplied as 10,000X final concentration by Invitrogen) was added to each well. The plates were mixed for 25 sec with gentle shaking and incubated overnight at room temperature in the dark. The following morning, fluorescence intensity at 485(14) nm excitation and 535(25) nm emission wavelengths was measured on an EnVision (Perkin Elmer) plate reader. Plate reads were normalized relative to the control inhibitor (0.29 uM artemisinin) and vehicle (DMSO) wells present on each plate and then corrected by an algorithm using vehicle-only control plates at the beginning and end of the compound plate stack. References Shah, S. (2010). The Fever: how malaria has ruled humankind for 500,000 years. New York, Sarah Crichton Books. CDC web site, http://www.cdc.gov/malaria/about/biology/index.html Mu, J., Myers, R.A., Jiang, H., Liu, S., Ricklefs, S., Waisberg, M., Chotivanich, K., Wilairatana, P., Krudsood, S., White, N.J., et Plasmodium falciparum genome-wide scans for positive selection, recombination hot spots and resistance to antimalarial drugs Nature Genetics 2010, 42, pp 268-271 Bennett TN, Paguio, M., Gligorijevic, B., Seudieu, C., Kosar, A. D., Davidson, E., and Roepe, P. D. Novel, rapid, and inexpensive cell-based quantification of antimalarial drug efficacy Antimicrobial Agents Chemother. 2004, 48(5): pp 1807-10 Yuan J, Johnson RL, Huang RL, Wichterman J, Jiang HY, Hayton K, Fidock DA, Wellems TE, Inglese J, Austin CP, Su XZ. […]
Potency is read from the fitted curve at half-maximal effect.

Potency, active:
COc1ccc2c3c(c(=O)oc2c1)[C@H]1O[C@](CCCCN2C(=O)c4ccccc4C2=O)(Cc2cc(OC)c(OC)cc21)O3 1510 nM
CC1(C)CC(=O)C2=C(C1)O[C@@]1(CCCCN3C(=O)c4ccccc4C3=O)Cc3ccccc3[C@H]2O1 1510 nM
COc1cc2c(c(OC)c1OC)C(c1ccccc1)(c1ccccc1)CC2NC(=O)C(F)(F)F (stereo not given) 2390 nM

Potency, inactive:
COc1ccc2c(c1)[C@@]1(OCCC=C[C@@H]1C)C(=O)N2CC1CC1
COC(=O)C(C(=O)OC)C1c2ccccc2C=C(C2CC2)N1C(=O)OC (stereo not given)
CC[C@H](C)[C@@H](NC(=O)O[C@H]1C(=O)c2ccc(OC)cc2O[C@@H]1c1ccc2c(c1)OCO2)C(=O)OC
CCCCC1=CC2=C(c3ccco3)C(=O)C(C)(OC(=O)c3ccc(OC)cc3)C(=O)C2=CN1Cc1ccco1 (stereo not given)
COC(=O)CC=C[C@@H](C)[C@@H](C=NO[C@H](C)CN1CCCc2nc(C)c(C)cc21)N[S+](=O)([O-])c1ccc(C)cc1
CCOC(=O)CN1C(=O)[C@@]2(CC(C)=C[C@@H](COCc3ccccc3)O2)c2ccccc21
CC[C@@H](c1ccccc1)n1c(=O)n2n(c1=O)[C@H]1[C@H](O)[C@@H]3O[C@H]3C(=NOCc3ccccc3)[C@H]1CC2
COCCN1C(=O)NC(c2ccc(Br)cc2)C(C(C)=O)=C1C (stereo not given)
CCN1C(=NCCc2cccnc2)N[C@H](CCc2ccccc2)[C@H](C(=O)OC)[C@H]1C
CC(C)[C@@H](OCc1ccccc1)[C@H](C)C=NOC[C@@H](O)COCc1ccco1
C=CC1=C2C=C(C3CC3)N(CC3CC3)C=C2C(=O)C(C)(OC(=O)c2ccco2)C1=O (stereo not given)
C=CCN1C(=O)CC[C@@]23C1=NC(C(=O)OC)=C(C(=O)OC)[C@@H]2N(CC=C)c1ccccc13
COc1cccc([C@@H]2Oc3ccc(Br)cc3C[C@@H]2OC(=O)N[S+](=O)([O-])c2ccc(C)cc2)c1
COC(=O)C[C@H]1c2ccccc2C2=C(C[C@@H](C)[C@H]3C(=O)N(c4ccccc4)C(=O)[C@@H]23)N1C(=O)OC
CC1=C[C@]2(O[C@H](COc3ccccc3)C1)C(=O)N(C)c1ccccc12
CC1(OC(=O)C2CCCC2)C(=O)C=C2C=C(c3ccsc3)N(CC3CC3)C=C2C1=O (stereo not given)
CCN1C(=S)NC(c2cccs2)C(C(=O)OC)=C1C (stereo not given)
C=CC[C@@H]1C=C[C@@H](Oc2ccc(OC)cc2)[C@H](COC(=O)c2ccc(Br)cc2)O1
CCN1C(=NCc2ccccc2)NC(c2cccc(C(F)(F)F)c2)C(C(=O)OC)=C1C (stereo not given)
CC(=O)C1=C(C)N(CC#C[Si](C)(C)C)C(=O)N(C(C)=O)C1c1ccccc1 (stereo not given)
CON(C)C(=O)c1nnc2c3ccccc3n(S(=O)(=O)c3ccc(C)cc3)c2n1
CC1(OC(=O)C2CCCC2)C(=O)C=C2C=C(c3ccsc3)N(CCc3ccccn3)C=C2C1=O (stereo not given)
CC1(OC(=O)c2ccco2)C(=O)C=C2C=C(c3ccsc3)OC=C2C1=O (stereo not given)
C[C@H]1C(C(=O)N2CCCC2)=Cc2[nH]c(=O)[nH]c2C=C1c1ccccc1
COC(=O)C1=C(C)N(Cc2ccccc2)C(=NCCCCO)NC1c1cccc(F)c1 (stereo not given)
O=C1CCCC(C(C(=O)OCc2ccccc2)C(=O)OCc2ccccc2)C1 (stereo not given)
COCC=CC1=CC2=CC(=O)C(C)(OC(=O)c3cnc4ccccc4n3)C(=O)C2=CN1Cc1ccccc1 (stereo not given)
COc1ccc(-c2nc3c(c4c2C[C@H](c2ccccc2)OC4)CN(C(=O)C2CC2)CC3)c(C)c1
C[C@@H]1C=CCC(=O)N2[C@H](CC(=O)N[C@@H]1c1ccccc1)C[C@@H](C)[C@@H]2c1ccccc1
C=C(C)CCN1C(=O)NC(c2cccc(C(F)(F)F)c2)C(C(=O)OC)=C1C (stereo not given)
CCN(CC)CCCN1C=C2C(=O)C(C)(OC(=O)C3CCCC3)C(=O)C=C2C=C1c1ccsc1 (stereo not given)
COC1=C[C@H](C(=O)NCc2ccccn2)[C@@]2(C)Cc3ccccc3[C@@H]2CC1=O
C=CCOC(=O)N[C@H](c1ccccc1)[C@H](C)C=CCC(=O)OC
CCOC(=O)CN1C(=O)N[C@@H](CCc2ccccc2)[C@H](C(=O)OC)[C@H]1C
CCN1C(=O)NC(c2ccc(Br)cc2)C(C(C)=O)=C1C (stereo not given)
C=C(C)C(O)C=Cc1ccc(Br)cc1 (stereo not given)
CCCCCCCc1cc2ccccc2c2c(C(=O)OC)c(C(=O)OC)c(C(=O)OC)n12
